Inhibition data for 15 compounds are collected here from PubChem BioAssay.

Assay [1] addresses Nuclear receptor coactivator 3 (Homo sapiens) (UniProt Q9Y6Q9). In words: NCOA3 GAL4-fusion reporter inhibition – cell-based, luminescence, quadruplicate, confirmation (AID 588792;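 active = mean inhibition over 43.08%, the solvent-only control mean plus 3 SD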;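 also: 0% = DMSO treated cells and 100% = gossypol at 36 µM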). Conditions: HEK293 GAL4-SRC3 luciferase reporter, at 3.6 µM, hits give high values. On the technique in general: In a reporter assay the amount or activity of a reporter protein is the signal.
The test system of assay [2] is transactivating tegument protein VP16 (Human herpesvirus 1), Gal4-VP16 luciferase reporter. In words: repression of VP16-driven luciferase reporter – cell-based, luminescence, high throughput, counter-screen for SRC3 inhibitor project (AID 588794). The conditions noted are these: mammalian cells, at 3.6 µM, hits give high values.
Assay [3] has as its target Nuclear receptor coactivator 1 (Homo sapiens) (UniProt Q15788). In words: NCOA1 GAL4-fusion reporter inhibition – cell-based, luminescence, quadruplicate, confirmation (AID 588820;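 active = mean inhibition above 46.68%, the untreated control wells mean plus 3 SD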;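 also: 0% = DMSO wells and 100% = gossypol 36 µM treated wells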). Conditions: HEK293 GAL4-SRC1 luciferase reporter, at 3.6 µM, hits give high values.
Assay [4] in a line: repression of VP16-driven luciferase reporter – cell-based, luminescence, high throughput, counter-screen for SRC1 inhibitor project (AID 588824; in the data active = inhibition above about 25%). Conditions: cell-based VP16 transactivation luciferase luminescence; at 3.6 µM; hits give high values.
The nature of assay [5]: StAR promoter reporter inhibitors, counter-screen for LRH-1 inverse agonist project, cell-based, luminescence, high throughput (AID 651611; in the data active = inhibition above about 28%). The conditions noted are these: StAR promoter luciferase reporter counterscreen, at 3.6 µM, hits give high values.
Assay [6] addresses Nuclear receptor subfamily 5 group A member 2 (Homo sapiens) (UniProt O00482). Description: NR5A2 activity suppression in reporter cells – cell-based, luminescence, confirmation (AID 651613; in the data active = inhibition above about 42%;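 also: HEK293T cells co-transfected with LRH-1 and StAR promoter luciferase reporter; 0% = vehicle wells and 100% = parental cells lacking receptor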). The conditions noted are these: cell-based LRH-1 luciferase reporter, inverse agonism; at 3.6 µM; hits give high values.
Assay [7] concerns the target Steroidogenic factor 1 (Homo sapiens) (UniProt Q13285). Description: inverse agonism at SF1 nuclear receptor – cell-based, luminescence, high throughput, counter-screen for LRH-1 inverse agonist project (AID 651614; in the data active = inhibition above about 44%;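 also: cells cotransfected with StAR promoter reporter and SF1 expression vector; 0% = vehicle on cells with receptor and 100% = vehicle on cells lacking receptor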). Conditions: cell-based SF1 luciferase reporter, at 3.6 µM, hits give high values. (In general: The purpose of a counterscreen is to sort out artefacts and off-target activity.)

Assay [8] is described as follows: compounds suppressing VP16-driven luciferase signal – cell-based, luminescence, high throughput, counter-screen for LRH-1 inverse agonist project (AID 651615; in the data active = inhibition above about 33%). The conditions noted are these: Gal4-VP16 luciferase reporter cells, at 3.6 µM, hits give high values.
Assay [9] concerns transactivating tegument protein VP16 (Human herpesvirus 1). In words: compounds suppressing VP16-driven luciferase signal – cell-based, luminescence, single concentration, counter-screen for SRC2 inhibitor project (AID 652007; in the data active = inhibition above about 36%). Conditions: cell-based VP16 transactivation luciferase reporter, at 8.9 µM, hits give high values.
Assay [10] has as its target Nuclear receptor coactivator 2 (Homo sapiens) (UniProt Q15596). In words: inhibition of GAL4-SRC2 driven luciferase expression – cell-based, luminescence, HEK293, triplicate, confirmation (AID 652008;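 active = mean inhibition above 46.5%, the solvent-only control mean plus 3 SD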;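 also: 0% = DMSO-treated cells and 100% = Gossypol at 36 µM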). The conditions noted are these: HEK293 GAL4-SRC2 luciferase reporter, at 8.9 µM, hits give high values.

Values without a mark were called inactive. Activity calls are given as the source filed them. Rule as the data show it, unless noted: active = inhibition above about 30%; inactive = the rest.

Chain of Nuclear receptor coactivator 1 (Homo sapiens) (Q15788 whole entry, looked up, the tested form may be a part): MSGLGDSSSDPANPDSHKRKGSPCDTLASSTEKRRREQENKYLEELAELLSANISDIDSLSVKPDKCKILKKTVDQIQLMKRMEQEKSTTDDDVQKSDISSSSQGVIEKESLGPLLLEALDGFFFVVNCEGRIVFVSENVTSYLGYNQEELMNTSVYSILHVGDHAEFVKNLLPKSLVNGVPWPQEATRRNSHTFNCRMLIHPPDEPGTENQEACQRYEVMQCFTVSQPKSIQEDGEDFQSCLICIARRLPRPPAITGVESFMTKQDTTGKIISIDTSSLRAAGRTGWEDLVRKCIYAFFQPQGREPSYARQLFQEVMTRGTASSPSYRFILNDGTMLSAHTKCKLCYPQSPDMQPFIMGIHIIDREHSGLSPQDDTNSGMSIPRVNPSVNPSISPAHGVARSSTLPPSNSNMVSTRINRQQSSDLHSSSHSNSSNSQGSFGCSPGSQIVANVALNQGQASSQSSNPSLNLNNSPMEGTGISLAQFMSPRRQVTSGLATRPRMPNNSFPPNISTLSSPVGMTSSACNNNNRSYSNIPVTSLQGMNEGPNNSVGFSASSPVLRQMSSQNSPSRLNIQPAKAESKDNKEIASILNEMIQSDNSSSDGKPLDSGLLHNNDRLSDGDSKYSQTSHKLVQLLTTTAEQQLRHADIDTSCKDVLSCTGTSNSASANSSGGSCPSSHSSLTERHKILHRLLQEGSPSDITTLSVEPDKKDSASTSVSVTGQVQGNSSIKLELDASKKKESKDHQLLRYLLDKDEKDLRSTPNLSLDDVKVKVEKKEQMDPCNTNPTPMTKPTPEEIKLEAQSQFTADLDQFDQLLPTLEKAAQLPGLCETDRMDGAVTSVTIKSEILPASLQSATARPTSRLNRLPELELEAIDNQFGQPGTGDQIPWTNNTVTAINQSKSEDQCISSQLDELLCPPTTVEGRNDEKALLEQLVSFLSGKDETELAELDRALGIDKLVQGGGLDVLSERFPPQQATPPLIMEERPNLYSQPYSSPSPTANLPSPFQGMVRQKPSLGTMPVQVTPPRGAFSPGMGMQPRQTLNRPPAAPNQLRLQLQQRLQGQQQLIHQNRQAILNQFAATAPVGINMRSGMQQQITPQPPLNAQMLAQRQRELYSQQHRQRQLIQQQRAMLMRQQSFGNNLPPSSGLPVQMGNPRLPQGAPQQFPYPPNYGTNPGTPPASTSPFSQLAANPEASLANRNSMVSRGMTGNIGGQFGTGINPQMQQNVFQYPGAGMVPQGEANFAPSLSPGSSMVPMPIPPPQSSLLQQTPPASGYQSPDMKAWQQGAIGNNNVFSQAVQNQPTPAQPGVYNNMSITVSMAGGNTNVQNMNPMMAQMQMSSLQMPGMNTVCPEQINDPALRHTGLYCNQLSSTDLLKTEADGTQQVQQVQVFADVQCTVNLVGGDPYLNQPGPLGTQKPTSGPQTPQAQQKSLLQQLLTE
Chain of Nuclear receptor coactivator 3 (Homo sapiens) (Q9Y6Q9 whole entry, looked up, the tested form may be a part): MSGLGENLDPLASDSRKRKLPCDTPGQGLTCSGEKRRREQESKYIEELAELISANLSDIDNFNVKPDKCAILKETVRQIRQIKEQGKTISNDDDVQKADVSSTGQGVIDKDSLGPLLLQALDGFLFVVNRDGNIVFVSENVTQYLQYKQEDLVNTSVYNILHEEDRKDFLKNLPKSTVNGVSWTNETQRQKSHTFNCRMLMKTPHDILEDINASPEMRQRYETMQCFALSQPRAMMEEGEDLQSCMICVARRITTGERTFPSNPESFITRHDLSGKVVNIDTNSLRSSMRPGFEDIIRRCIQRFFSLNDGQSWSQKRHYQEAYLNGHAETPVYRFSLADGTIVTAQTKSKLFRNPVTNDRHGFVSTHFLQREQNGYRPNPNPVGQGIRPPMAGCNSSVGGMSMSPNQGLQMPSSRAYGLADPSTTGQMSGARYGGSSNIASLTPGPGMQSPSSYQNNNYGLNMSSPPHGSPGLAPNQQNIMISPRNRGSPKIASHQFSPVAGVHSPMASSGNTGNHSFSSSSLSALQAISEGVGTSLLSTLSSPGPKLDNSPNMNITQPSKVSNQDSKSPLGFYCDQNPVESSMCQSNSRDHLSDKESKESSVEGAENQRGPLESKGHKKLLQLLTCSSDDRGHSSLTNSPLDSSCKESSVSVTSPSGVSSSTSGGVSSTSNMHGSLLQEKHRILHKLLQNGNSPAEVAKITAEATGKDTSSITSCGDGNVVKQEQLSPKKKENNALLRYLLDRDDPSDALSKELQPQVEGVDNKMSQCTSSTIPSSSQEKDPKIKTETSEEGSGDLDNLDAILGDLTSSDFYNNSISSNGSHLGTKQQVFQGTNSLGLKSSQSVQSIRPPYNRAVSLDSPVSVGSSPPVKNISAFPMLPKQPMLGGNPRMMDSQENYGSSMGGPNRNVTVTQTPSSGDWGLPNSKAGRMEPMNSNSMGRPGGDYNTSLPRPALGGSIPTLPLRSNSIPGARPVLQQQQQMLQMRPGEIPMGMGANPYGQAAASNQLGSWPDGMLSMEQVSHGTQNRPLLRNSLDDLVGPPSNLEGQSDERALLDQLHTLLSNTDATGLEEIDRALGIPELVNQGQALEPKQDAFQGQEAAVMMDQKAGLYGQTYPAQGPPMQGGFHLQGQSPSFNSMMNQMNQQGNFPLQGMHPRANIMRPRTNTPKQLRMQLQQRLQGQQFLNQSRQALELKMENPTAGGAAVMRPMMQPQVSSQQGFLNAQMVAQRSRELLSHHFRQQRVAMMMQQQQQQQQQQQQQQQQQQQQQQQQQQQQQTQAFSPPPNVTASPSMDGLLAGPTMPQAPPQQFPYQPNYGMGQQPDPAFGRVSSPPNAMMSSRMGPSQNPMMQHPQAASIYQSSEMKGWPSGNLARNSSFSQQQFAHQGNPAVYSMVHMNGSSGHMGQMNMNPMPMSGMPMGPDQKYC
Chain of Steroidogenic factor 1 (Homo sapiens) (Q13285 whole entry, looked up): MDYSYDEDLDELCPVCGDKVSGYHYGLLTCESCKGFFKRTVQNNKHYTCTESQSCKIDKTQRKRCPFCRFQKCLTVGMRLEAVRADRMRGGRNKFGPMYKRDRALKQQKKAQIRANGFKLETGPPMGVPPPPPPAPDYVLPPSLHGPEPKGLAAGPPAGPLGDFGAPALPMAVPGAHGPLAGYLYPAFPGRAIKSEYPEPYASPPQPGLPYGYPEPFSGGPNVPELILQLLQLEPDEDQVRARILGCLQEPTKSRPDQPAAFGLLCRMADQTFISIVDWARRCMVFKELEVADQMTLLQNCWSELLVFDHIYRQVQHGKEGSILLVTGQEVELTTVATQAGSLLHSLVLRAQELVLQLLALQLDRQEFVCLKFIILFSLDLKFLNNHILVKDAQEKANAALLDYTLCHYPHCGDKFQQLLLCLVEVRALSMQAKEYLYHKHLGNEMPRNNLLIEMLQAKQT
Chain of Nuclear receptor subfamily 5 group A member 2 (Homo sapiens) (O00482 whole entry, looked up): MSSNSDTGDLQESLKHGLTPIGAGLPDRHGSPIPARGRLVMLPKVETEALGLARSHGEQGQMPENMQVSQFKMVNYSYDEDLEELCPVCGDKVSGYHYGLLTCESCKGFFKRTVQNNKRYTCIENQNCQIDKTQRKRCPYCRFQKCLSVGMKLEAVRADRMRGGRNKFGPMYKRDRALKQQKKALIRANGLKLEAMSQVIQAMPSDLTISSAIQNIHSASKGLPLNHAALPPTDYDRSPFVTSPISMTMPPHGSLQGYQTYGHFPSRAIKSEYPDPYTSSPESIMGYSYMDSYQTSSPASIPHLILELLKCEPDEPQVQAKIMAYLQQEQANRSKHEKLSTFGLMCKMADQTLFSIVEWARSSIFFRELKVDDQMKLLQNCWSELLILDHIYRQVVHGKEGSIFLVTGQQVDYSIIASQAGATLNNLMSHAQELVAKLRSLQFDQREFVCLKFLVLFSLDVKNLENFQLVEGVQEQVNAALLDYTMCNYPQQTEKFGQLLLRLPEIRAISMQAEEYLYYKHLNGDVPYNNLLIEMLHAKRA

A word on the inhibition: it is the change of the read-out against control, counted positive when it falls. Turning to `NC(=S)NN=C1c2cc(OCCN3CCOCC3)ccc2-c2ccc(OCCN3CCOCC3)cc21`, the inhibition in assay [1] was 53.8% (active); in assay [2], 68.8% (active); in [3], 8.8%; in [4], 65.2% (active); in assay [5], 89.9% (active); in assay [6], 96.3% (active). Also, the inhibition in assay [7] is 82.2% (active); in assay [8], 91.7% (active); in assay [9] it was 68.6% (active); in assay [10], 58.9% (active).
Turning to `CC(C)(C)C(=O)Nc1ccc(NC(=O)c2ccco2)nc1`, the inhibition was 69.9% (active) in assay [1]; 64.1% (active) in assay [2]; 39.4% in [3]; 39.8% (active) in [4]; 56.1% (active) in assay [5]; 15.6% in assay [6]. Further, the inhibition was 59.4% (active) in assay [7], 36.7% (active) in assay [8], 72.7% (active) in [9] and 92.8% (active) in [10].
In the case of `COC1=CC(=O)c2nc(Cl)ccc2C1=O`, the inhibition is 67.8% (active) in assay [1]; 55.1% (active) in [2]; -9.24% in [3]; 60.7% (active) in assay [4]; 56.2% (active) in assay [5]; 65.1% (active) in assay [6]. Also, the inhibition in assay [7] was 70% (active); in [8], 72.2% (active); in assay [9] it was 24.5%; in assay [10], 89.5% (active).
Turning to `C=C1C(=O)C2=CC1CCC(=O)C1(C)CCC(OC(C)=O)C(C)(C)C1CC2O` (stereo not given), the inhibition in assay [1] is 35.4%; in assay [2] it was 53.2% (active); in assay [3] it was 8.46%; in [4], 51.3% (active); in assay [5], 30.3% (active); in assay [6], 3.03%. Further, the inhibition in assay [7] was 33.2%; in assay [8], 56.1% (active); in [9], 33.9%; in assay [10] it was 41.2%.
In the case of `Nc1ccc(Oc2cccc(Oc3ccc(N)cc3)c2)cc1`, the inhibition in assay [1] is 43.4% (active); in assay [2] it was 29.6% (active); in assay [3], 24.3%; in [4], 27.6% (active); in [5], 47.8% (active); in assay [6], 75.6% (active). The inhibition is 67.8% (active) in [7], 47.5% (active) in assay [8], 88.8% (active) in assay [9] and 92.8% (active) in assay [10].
On to `Cc1ccc(/C=C2\SC(=S)N(CCCC(=O)Nc3ccccn3)C2=O)cc1`, for which the inhibition in assay [1] was 49.1% (active); in assay [2] it was 33.9% (active); in assay [3] it was 55.7% (active); in assay [4], 28.9% (active); in assay [5], 57.5% (active); in assay [6] it was 45.8% (active). The inhibition in assay [7] was 64.2% (active); in [8], 39.1% (active); in [9], 58.3% (active); in [10], 88.4% (active).
In the case of `C=C1C(=O)OC2CC1C(OC(C)=O)CC(C)=CCCC(C)=CCCC2(C)O` (stereo not given), the inhibition was 0.28% in assay [1]; 39.9% (active) in assay [2]; 23.6% in assay [3]; 34.9% (active) in assay [4]; 39.1% (active) in [5]; 25.2% in assay [6]. Besides, the inhibition is 25% in assay [7], 56% (active) in [8], 26.4% in [9] and 38.7% in assay [10].
Turning to `O=c1cnnc(N/N=C/c2ccccn2)[nH]1`, the inhibition is 81.9% (active) in assay [1]; 68.9% (active) in assay [2]; 76% (active) in assay [3]; 54.8% (active) in assay [4]; 87.7% (active) in assay [5]; 103% (active) in assay [6]. Further, the inhibition in assay [7] was 83.3% (active); in assay [8] it was 65.3% (active); in [9], -24.3%; in assay [10] it was 26.5%.
With `COc1ccc2cc3c(N)nn(C(=O)c4ccccc4Cl)c3nc2c1`, the inhibition in [1] was 74.4% (active); in [2], 64.5% (active); in assay [3] it was 60.9% (active); in [4] it was 62.6% (active); in [5] it was 47.3% (active); in assay [6], 75.6% (active). For the same compound, the inhibition in [7] is 59.1% (active); in assay [8], 81.6% (active); in [9], -12.1%; in assay [10], 50% (active).
Turning to `Cc1ccc(C(=O)N/N=C/c2ccc([N+](=O)[O-])s2)cc1`, the inhibition is 54.5% (active) in assay [1]; 39.1% (active) in [2]; 33.7% in assay [3]; 44.4% (active) in assay [4]; 70.3% (active) in assay [5]; 83.9% (active) in [6]. Also, the inhibition in assay [7] was 75.6% (active); in [8], 52.3% (active); in [9], 82.5% (active); in assay [10], 92.4% (active).
With `O=C(O)C1CCCCC1C(=O)Nc1ccc2c(c1)OCCO2` (stereo not given), the inhibition is -6.32% in assay [1]; -0.43% in [2]; -18.1% in [3]; -13.8% in assay [4]; -0.9% in assay [5]; -1.32% in assay [6]. Further, the inhibition in assay [7] was -1.69%; in assay [8] it was 0%; in [9], -11.1%; in assay [10] it was 26.9%.
In the case of `O=C(N/N=C\c1ccc([N+](=O)[O-])o1)C1COc2ccccc2O1` (stereo not given), the inhibition is 35.9% in assay [1]; 9.31% in [2]; -8.42% in assay [3]; -19.5% in [4]; 27.1% in assay [5]; 40.7% in assay [6]. Also, the inhibition is 49.8% (active) in assay [7], -8.47% in assay [8], 40.8% (active) in assay [9] and 51.5% (active) in assay [10].
As to `O=C(COC(=O)c1ccc[nH]c1=O)Nc1ccc(N2CCCCC2)cc1`, the inhibition in [1] was 54.4% (active); in [2], 20.8%; in assay [3] it was 42.2%; in assay [4] it was 5.72%; in assay [5], 42.1% (active); in [6], 55% (active). The inhibition in assay [7] was 41%; in assay [8] it was 6.65%; in [9], 45.1% (active); in assay [10], 90.5% (active).
For the compound `Cc1nn(-c2nc3ccccc3[nH]2)c(=O)c2ccccc12`, the inhibition in assay [1] is 72.3% (active); in [2], 65% (active); in assay [3], 47.4% (active); in assay [4], 68.3% (active); in assay [5], 69.2% (active); in [6], 63.9% (active). In addition, the inhibition in assay [7] was 78.8% (active); in assay [8], 59.3% (active); in [9], 82.9% (active); in assay [10] it was 89.3% (active).
As to `CCCn1c(C)cc(C(=O)CN2C(=O)c3ccccc3S2(=O)=O)c1C`, the inhibition is 70.8% (active) in [1]; 60.4% (active) in assay [2]; 45.7% in assay [3]; 55% (active) in assay [4]; 67% (active) in [5]; 36% in assay [6]. Moreover, the inhibition in [7] is 62.4% (active); in assay [8] it was 51.2% (active); in assay [9], 62.8% (active); in [10], 80.5% (active).
